Tests used:
Conditions in all cases: concentration: 1 μM, replicates: in singlicate; n = 1
ASK2 = system: T1, ASK2
T1 construct: gene MAP3K6

AURKA = system: AURKA
AURKB = system: AURKB
AURKC = system: AURKC
AXL = system: AXL
BIKE = system: T2, BIKE
T2 construct: gene BMP2K

BLK = system: BLK
BMPR1A = system: BMPR1A
BMPR1B = system: BMPR1B
BMPR2 = system: BMPR2
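Also: KINOMEscan kinase panel screen.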

Row | SMILES | %Inh (ASK2) [%] | %Inh (AURKA) [%] | %Inh (AURKB) [%] | %Inh (AURKC) [%] | %Inh (AXL) [%] | %Inh (BIKE) [%] | %Inh (BLK) [%] | %Inh (BMPR1A) [%] | %Inh (BMPR1B) [%] | %Inh (BMPR2) [%]
1 | COc1ccc(NC(=O)c2ccoc2)cc1-c1ccc(C(=O)NCC2CC2)cc1 [GW810437] | 0 | 1 | 33 | 0 | 0 | 0 | 21 | 7 | 2 | 46
2 | COc1cccc(-c2nc(-c3ccccc3)[nH]c2-c2ccncc2)c1 [SB-610250] | 11 | 0 | 39 | 0 | 15 | 0 | 60 | 0 | 0 | 0
3 | CCn1c(-c2nonc2N)nc2c(-c3ccccc3)ncc(OCCCN)c21.O=C(O)C(F)(F)F.O=C(O)C(F)(F)F [GSK260205] | 0 | 0 | 36 | 0 | 0 | 8 | 20 | 0 | 0 | 2
4 | Cc1ccc(NC(=O)c2cccc(N3CCCCC3)c2)cc1-c1ccc(C(=O)NCC2CC2)cc1 [GSK1917008] | 11 | 0 | 0 | 7 | 5 | 13 | 72 | 0 | 2 | 0
5 | Cc1ccccc1CC(=O)N1CCc2cc(-c3cn(C)c4ncnc(N)c34)ccc21 [GSK2603346] | 6 | 27 | 92 | 100 | 98.7 | 82 | 49 | 0 | 0 | 0
6 | CCn1cnc2c(NCc3ccccc3)ncnc21 [SKF-96418] | 0 | 0 | 41 | 0 | 0 | 0 | 16 | 0 | 0 | 48
7 | Cl.N#CCc1ccc(Nc2nccc(Nc3ccc(Oc4ccccc4)cc3)n2)cc1 [GW639905] | 7 | 6 | 31 | 34 | 22 | 26 | 94.1 | 0 | 0 | 0
8 | Cc1ccc(NC(=O)c2ccc(Cl)c(Cl)c2)cc1-c1ccc(C(=O)Nc2ccncc2)cc1 [GSK1398460] | 0 | 7 | 1 | 67 | 100 | 40 | 45 | 0 | 0 | 0
9 | O=C(Nc1n[nH]c2nc(-c3ccccc3)ccc12)C1CC1 [SB-708999] | 32 | 22 | 15 | 8 | 0 | 40 | 0 | 0 | 6 | 10
10 | O=C(Nc1n[nH]c2cc(-c3cccs3)ccc12)C1CC1 [SB-731284] | 39 | 42 | 51 | 42 | 0 | 84 | 0 | 2 | 35 | 24
11 | Fc1cc(Cl)ccc1Nc1ccnc2cc(-c3ccc(CN4CCOCC4)o3)ccc12 [GW560109] | 8 | 89 | 35 | 35 | 40 | 21 | 94.4 | 18 | 62 | 0
12 | Cl.Cl.NCC(NC(=O)c1cc(-c2cccnc2)c(-c2ccnc3[nH]ccc23)s1)c1ccccc1 (centres unmarked) [GSK1323434] | 16 | 15 | 19 | 36 | 23 | 63 | 40 | 0 | 51 | 5
13 | Cn1cc(-c2ccc3c(c2)CCN3C(=O)Cc2cc(F)cc(F)c2F)c2c(N)ncnc21 [GSK2634140] | 0 | 18 | 92.6 | 59 | 89 | 33 | 72 | 0 | 5 | 0
14 | Nc1ncc(-c2ccc3nccc(-c4ccncc4)c3c2)cc1S(=O)(=O)N1CCCCC1 [GSK1693850] | 0 | 59 | 31 | 35 | 52 | 14 | 0 | 0 | 0 | 0
15 | CCOc1nccc(-c2c(-c3ccc(F)cc3)ncn2C2CCNCC2)n1 [SB-249175] | 0 | 52 | 59 | 15 | 54 | 0 | 0 | 100 | 20 | 26
16 | CN1CCN(Cc2ccc(NC(=O)Nc3ccc(N(C)c4ccnc(Nc5ccc(CS(C)(=O)=O)cc5)n4)cc3)cc2)CC1.Cl [GW827654] | 4 | 99.9 | 99.7 | 98.5 | 99.3 | 93.2 | 94.1 | 44 | 96.2 | 87

Row | SMILES | %Inh (ASK2) [%] | %Inh (AURKA) [%] | %Inh (AURKB) [%] | %Inh (AURKC) [%] | %Inh (AXL) [%] | %Inh (BIKE) [%] | %Inh (BLK) [%] | %Inh (BMPR1A) [%] | %Inh (BMPR1B) [%] | %Inh (BMPR2) [%]
17 | Cc1ccc(-c2ccc3occ(-c4ccc(S(C)=O)cc4)c3c2)nn1 (centres unmarked) | 0 | 0 | 3 | 0 | 0 | 0 | 0 | 15 | 0 | 0
18 | COc1cc(Nc2ccnc3cc(-c4ccncc4)ccc23)cc(OC)c1OC.Cl [GW494610] | 0 | 0 | 82 | 27 | 31 | 0 | 94.9 | 62 | 99 | 10
19 | CN(c1ccc(NC(=O)N2CCN(CCCN3CCOCC3)CC2)cc1)c1ccnc(Nc2ccc(CS(C)(=O)=O)cc2)n1.Cl [GW830899] | 0 | 84 | 76 | 75 | 2 | 86 | 0 | 6 | 7 | 0
20 | O=C(O)C(F)(F)F.O=c1[nH]ccc2nc(N[C@@H]3CCNC3)nc(Nc3ccc4c(c3)S(=O)(=O)CC4)c12 [GSK2181306] | 38 | 83 | 72 | 87 | 100 | 98.8 | 28 | 0 | 7 | 99.5
21 | CSc1ccc(NC2=C(c3ccc(Cl)cc3)C(=O)NC2=O)cc1 [SB-317658] | 25 | 32 | 9 | 2 | 10 | 0 | 0 | 6 | 0 | 0
22 | COc1cc(Nc2nccc(N3CCC(NC(=O)Nc4ccc5c(c4)OCO5)C3)n2)cc(OC)c1OC (centres unmarked) [GSK1379766] | 12 | 86 | 69 | 90.1 | 0 | 74 | 0 | 0 | 0 | 30
23 | CC(C)NCC(Cc1ccccc1)NC(=O)c1cc(Br)c(-c2ccnc3[nH]ccc23)s1.Cl.Cl (centres unmarked) [GSK1383281] | 11 | 95.1 | 93.8 | 91.7 | 74 | 79 | 0 | 0 | 0 | 8
24 | COC(=O)Nc1nc2ccc(Oc3ccc(NC(=O)Nc4cc(C(F)(F)F)ccc4F)cc3)cc2[nH]1.Cl [GW654607] | 15 | 0 | 92.3 | 42 | 97.3 | 10 | 67 | 18 | 0 | 0
25 | CN(c1ccc(NC(=O)Nc2cccc(Cl)c2)cc1)c1ccnc(N)n1.Cl [GW830707] | 15 | 28 | 68 | 70 | 37 | 4 | 0 | 0 | 0 | 52
26 | Cc1cccc(Nc2nc(NCCN)ncc2C(N)=O)c1 [GSK1292139] | 8 | 18 | 0 | 25 | 9 | 77 | 1 | 0 | 0 | 70
27 | Cn1cc(-c2cnc(N)c3c(-c4ccc5c(c4)CCN5C(=O)Cc4ccccc4)csc23)cn1 [GSK2593074] | 17 | 24 | 97.8 | 92.2 | 95.9 | 0 | 93 | 1 | 6 | 6
28 | CC(C)c1nc(-c2ccc(F)c(NS(=O)(=O)c3c(F)cccc3F)c2)c(-c2ccnc(Nc3ccc(N4CCOCC4)nc3)n2)s1 [GSK1804250] | 25 | 11 | 29 | 88 | 82 | 44 | 99.5 | 40 | 99.7 | 1
29 | Cc1nn2c(=O)cc(N3CCO[C@H](C)C3)nc2n1Cc1cccc(Cl)c1Cl [GSK2373693] | 0 | 35 | 17 | 6 | 4 | 17 | 17 | 35 | 0 | 35
30 | COc1ccc(C)c(Nc2ccnc(Nc3ccc(-c4cnc[nH]4)cc3)n2)c1.Cl [GW784041] | 0 | 20 | 8 | 56 | 0 | 37 | 59 | 70 | 99.9 | 0
31 | Cc1ccc(Nc2ccnc(Nc3ccc(C)c(F)c3)n2)cc1O.Cl [GW582868] | 0 | 0 | 0 | 19 | 32 | 29 | 51 | 7 | 30 | 7
32 | CCNC(=O)/C=C/c1n[nH]c2cc(Sc3ccccc3C(=O)NC)ccc12 | 0 | 86 | 97.4 | 84 | 76 | 48 | 7 | 12 | 30 | 1

— paper PMC5540273 (PLoS ONE, 2017)
